According to PubChem BioAssay (Tox21):
Values without a mark were called inactive. Activity calls are given as the source filed them. The call rests on the fitted dose curve; in most records, active means well fitted curve in the direction sought with a large enough effect in the repeat runs; inconclusive means weak or mixed curves; inactive means flat fitted curve, though single readings scatter.

Test: qHTS assay to test for compound auto fluorescence at 535 nm (green) in HepG2 cell free culture (AID 720686)
Settings: Cell-free medium, green autofluorescence 485/535 nm; series mostly up to 91.3 µM; fluorescence, % of fluorescein control: at the top concentration
Text: U.S. Tox21 Program National Center for Advancing Translational Sciences [NCATS] NIH Chemical Genomics Center [NCGC] U.S. Environmental Protection Agency [EPA] National Institutes of Environmental Health Sciences [NIEHS] National Toxicology Program [NTP] U.S. Food and Drug Administration [FDA] Tox21 Assay Overview: Compound auto fluorescence often interferes with screening of the compound library against various biological targets and signaling pathways. Some of these compounds may have fluorophoric properties. Such properties may interfere with the assay outputs resulting in false positives and/or negatives. To decrease such complications and ensure the compound activities are relevant in terms of biological response, the Tox21 10K compound library was screened for auto fluorescence. From the fluorophores used as reporter signals in our screening assays, the auto fluorescence equivalencies of compounds against three fluorophores have been evaluated: Triamterene, Fluorescein and Rose Bengal sodium for blue, green and red fluorescence, respectively. The fluorescence intensities were measured using Excitation/Emission wavelengths at 405/460nm, 485/535nm and 540/590nm for blue, green and red labels, respectively. This assay includes the green fluorescence data.
Tox21 Assay Protocol Summary: 5 uL of culture medium (MEM containing 10% FBS) per well was dispensed into black wall/clear bottom 1536-well plates using a Multidrop Combi Dispenser (ThermoFisher Scientific, Waltham, MA). After 23 nL compound or DMSO vehicle was transferred into assay plate by a pintool work station (Kalypsys, San Diego, CA), fluorescence intensities in the assay plates were measured by an Envision (PerkinElmer, Shelton, CT) plate reader using three labels for measuring blue, green and red fluorescence at […] 460, 535 and 590nm respectively.
On the % scale 0 is the no-effect control and ±100 the full control effect.

| Compound | fluorescence, % of fluorescein control | outcome |
| --- | --- | --- |
| CCC1NC(=O)c2cc(S(N)(=O)=O)c(Cl)cc2N1 (stereo not given) | 0.0837% [at 18.6 µM] | – |
| C/C=C(/C(=C/C)c1ccc(O)cc1)c1ccc(O)cc1 | -0.0063% [at 18.6 µM] | – |
| C=CC(C)(CCC=C(C)C)OC(=O)CC(C)C (stereo not given) | -0.147% | – |
| O=C1C(=O)c2ccccc2C(O)=C1C1CCC(c2ccc(Cl)cc2)CC1 (stereo not given) | 0.136% [at 18.6 µM] | – |
| O=C(O)CCc1nc(-c2ccccc2)c(-c2ccccc2)o1 | -0.0313% [at 46 µM] | – |
| CC(C)(O)c1ccc(CNC(=O)c2cccnc2Oc2ccc3nonc3c2)cc1 | 0.0191% | – |
| CN1CC(=O)N2[C@H](c3ccc4c(c3)OCO4)c3[nH]c4ccccc4c3C[C@@H]2C1=O | 0.005% [at 46 µM] | – |
| COc1cc(Nc2c(C#N)cnc3cc(OCCCN4CCN(C)CC4)c(OC)cc23)c(Cl)cc1Cl | 0.148% [at 46 µM] | – |
| CCOC(C)=O | – | inactive |
| CN(C)CCN1C(=O)c2ccccc2N(C)c2ccccc21 | -0.0679% [at 46 µM] | – |
| CCn1cc(C(=O)O)c(=O)c2cc(F)c(N3CCNCC3)cc21 | – | inactive |
| C=CCc1ccccc1OCC(O)CNC(C)C (stereo not given) | 0.0432% [at 46 µM] | – |
| O=C(/C=C/c1ccc(O)c(O)c1)O[C@@H]1C[C@@](OC(=O)/C=C/c2ccc(O)c(O)c2)(C(=O)O)C[C@@H](O)[C@@H]1O | 0.085% [at 46 µM] | – |
| O=C1c2ccccc2C(=O)C1(O)O | -0.0618% | – |
| CC=C(Cl)Cl | 0.0349% | – |
| CC1(C)[C@@H](OC(=O)CCC(=O)O)CC[C@]2(C)[C@H]3C(=O)C=C4[C@@H]5C[C@@](C)(C(=O)O)CC[C@]5(C)CC[C@@]4(C)[C@]3(C)CC[C@@H]12 | 0.0091% [at 18.6 µM] | – |
| Clc1cc(Cl)nc(Cl)n1 | -0.129% [at 95.7 µM] | – |
| CCC1(CO)COCOC1 | 0.0027% | – |
| CC(C)C[C@H](NC(=O)[C@H](CCc1ccccc1)NC(=O)CN1CCOCC1)C(=O)N[C@@H](Cc1ccccc1)C(=O)N[C@@H](CC(C)C)C(=O)[C@@]1(C)CO1 | 0.0191% [at 46 µM] | – |
| Cc1cc2c(OCC(CNC(C)(C)C)OC(=O)c3ccccc3)cccc2[nH]1 (stereo not given) | 0.0011% [at 46 µM] | – |

| Compound | fluorescence, % of fluorescein control | outcome |
| --- | --- | --- |
| CC(C)C(O)(c1ccc(OC(F)(F)F)cc1)c1cncnc1 (stereo not given) | 0.0174% | – |
| Nc1nc2ccc([N+](=O)[O-])cc2s1 | -0.105% | – |
| C=C(C)C(=O)OCCOCCOC(=O)C(=C)C | 0.0899% | – |
| CC(CN(C)C)C(C)(O)Cc1ccc(Cl)cc1 (stereo not given) | -0.0392% [at 46 µM] | – |
| O=C1c2ccccc2C(=O)C1c1nc2ccccc2c(Br)c1O | 0.141% | – |
| Cc1ccc(C(C)(C)O)cc1 | -0.0015% | – |
| CO/N=C(/C(=O)N[C@@H]1C(=O)N2C(C(=O)O)=C(COC(N)=O)CS[C@H]12)c1ccco1 | – | inactive |
| C[C@]1(Cn2ccnn2)[C@H](C(=O)O)N2C(=O)C[C@H]2S1(=O)=O | 0.0852% [at 46 µM] | – |
| CCCCCCCCCCC(=O)O | -0.0281% [at 95.7 µM] | – |
| CC(C)C=O | -0.0284% [at 95.7 µM] | – |
| CC1=Nc2ccc3ccccc3c2C1(C)C | -0.0214% | – |
| CC(CO)CO | 0.009% [at 95.7 µM] | – |
| O=c1[nH]c2ccc(Cl)cc2o1 | -0.0339% | – |
| CC1(C)S[C@@H]2[C@H](NC(=O)C(c3ccccc3)S(=O)(=O)O)C(=O)N2[C@H]1C(=O)O (stereo not given in full) | -0.0955% [at 46 µM] | – |
| C=C1c2cccc(O)c2C(O)=C2C(=O)[C@]3(O)C(O)=C(C(N)=O)C(=O)[C@@H](N(C)C)[C@@H]3[C@@H](O)[C@H]12 | -0.0019% [at 18.6 µM] | – |
| CC1(C)[C@H](C(=O)O)N2C(=O)C[C@H]2S1(=O)=O | 0.0157% [at 46 µM] | – |
| O=c1[nH]ncc2ccccc12 | 0.0056% | – |
| CC(=O)OCC(=O)NCCCOc1cccc(CN2CCCCC2)c1 | – | inactive |
| N#CCCN(CCO)CCO | -0.145% | – |
| NCCNCCO | 0.0509% [at 95.7 µM] | – |
